# Source: PubChem BioAssay (several laboratories)
# CYP2C19 inh: blockers of cytochrome P450 2C19 activity – biochemical, luminescence, ADME assay, primary screen; P33261; CYP2C19 Supersomes, luciferin-H EGE luminescence, 30 min; inhibition, % at 5 µM; 96,000 compounds, 21% hits; AID 778, 2007;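 active = CYP2C19 inhibition above a set limit at 5 µM in the primary screen, cut at about 50% in these data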;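 also: plate controls were negative control wells for no effect and 2.5 mM tranylcypromine positive control for full effect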
# sEH activator: soluble epoxide hydrolase activators, primary screen, biochemical, human sEH. purified human sEH enzymatic activity, activator screen. activation, % at 2 µM. 91,000 compounds, 0.04% hits. AID 717, 2007; in the data active = activation above about 37%
# Target sequence (P34913 whole entry, looked up): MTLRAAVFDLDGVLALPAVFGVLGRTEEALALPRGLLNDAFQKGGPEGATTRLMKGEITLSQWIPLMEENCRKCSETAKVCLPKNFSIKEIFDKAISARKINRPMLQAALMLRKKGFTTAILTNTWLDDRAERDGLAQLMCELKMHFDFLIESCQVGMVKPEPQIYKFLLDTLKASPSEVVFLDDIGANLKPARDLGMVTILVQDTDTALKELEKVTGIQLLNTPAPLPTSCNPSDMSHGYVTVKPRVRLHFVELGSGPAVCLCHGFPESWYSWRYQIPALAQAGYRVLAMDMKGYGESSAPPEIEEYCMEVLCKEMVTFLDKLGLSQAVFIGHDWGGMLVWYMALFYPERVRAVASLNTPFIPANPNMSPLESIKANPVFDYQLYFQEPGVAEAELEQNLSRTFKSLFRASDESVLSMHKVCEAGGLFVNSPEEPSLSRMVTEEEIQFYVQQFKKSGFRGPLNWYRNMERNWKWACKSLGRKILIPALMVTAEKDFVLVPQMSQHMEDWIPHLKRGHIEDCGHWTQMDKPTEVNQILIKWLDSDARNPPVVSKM
# CYP2C19 activ: human CYP2C19 activators, primary screen, biochemical, luminescence | 96,000 tested, under 10 active | recombinant CYP2C19, luciferin-H EGE luminescence; active compounds read high; 0 = fully inhibited enzyme, 1 = untreated enzyme | activation factor at 5 µM;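 active = activation factor of at least 2 at 5 µM in the primary screen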;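 also: 0 = wells with 2.5 mM tranylcypromine and 1 = vehicle-only wells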
# CYP2C9 inhib: blockers of cytochrome P450 2C9 activity – biochemical, luminescence, ADME assay, primary screen | CYP2C9 Supersomes, luciferin-H conversion | inhibition, % at 5 µM | 96,000 compounds, 20% hits | AID 777, 2007;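 active = blocking of liver enzyme CYP2C9 beyond about 50% at 5 µM, limit read from the data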
# CYP2C9 act: human CYP2C9 activators, primary screen, biochemical, luminescence; Cytochrome P450 2C9 (Homo sapiens), P11712; recombinant CYP2C9, luciferin-H conversion; active compounds read high; factor 1 = untreated enzyme, 0 = blocked; activation factor at 5 µM; 96,000 compounds, 1.4% hits; AID 1024, 2008;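 active = activation factor of 2 or more for CYP2C9 at a 5 µM dose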;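 also: 0 = sulfaphenazole-blocked wells and 1 = vehicle-only wells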
# sEH inh: soluble epoxide hydrolase inhibitors, primary screen, biochemical, human sEH; inhibition, % at 2 µM; Bifunctional epoxide hydrolase 2 (Homo sapiens), P34913; AID 707, 2007; 91,000 compounds, 0.34% hits; recombinant human sEH enzymatic activity assay; in the data active = inhibition above about 80%
# * marks the source's active call; other numbers are inactive results; . = no result given. Hits are enriched below; roughly 27% of the tested compounds scored in any of these assays.
SMILES,CYP2C19 inh,sEH activator,CYP2C19 activ,CYP2C9 inhib,CYP2C9 act,sEH inh
CC(C)c1nnc(NC(=O)CSc2ccccc2)s1,63*,-8,0.4,62*,0.4,10
CC1CCCC(C(=O)O)N1C(=O)CCSSCCC(=O)N1C(C)CCCC1C(=O)O (stereo not given),-12,-2,1.1,-14,1.1,-1
CC(C)(C)c1ccccc1OCCCCCNCCO,7,.,0.9,-2,1,.
Cc1cc(N2CCC(C)CC2)nc(SCC(=O)c2ccccc2)n1,.,-3,.,.,.,3
COc1ccccc1/C=N/n1c(N)c(S(=O)(=O)c2cccs2)c2nc3ccccc3nc21,-11,6,1.1,1,1,-4
Cc1ccc(SC(C)C(=O)Nc2ncn[nH]2)cc1 (stereo not given),25,-2,0.8,28,0.7,7
COc1ccc(CN2CCCC2C(=O)Nc2ccc(OC)c(OC)c2)cc1OC (stereo not given),54*,.,0.5,50,0.5,.
COC(=O)c1sccc1NC(=S)N1CCCCC1C (stereo not given),63*,-1,0.4,22,0.8,4
O=C(Nc1cccc(Cl)c1N1CCCC1)c1cc2ccccc2o1,25,11,0.8,64*,0.4,-8
COc1ccc(CNC(=O)C/C(C)=N/NC(=O)C(c2ccccc2)c2ccccc2)cc1,14,-8,0.9,56*,0.4,9
CCCCNC(=O)c1onc(CSc2ccc(Cl)cc2)c1C(=O)O,16,7,0.8,86*,0.1,-6
CC(C)(C)NS(=O)(=O)c1ccc(CCC(=O)NCc2ccc3c(c2)OCO3)cc1,.,-29,.,.,.,28
COc1cc(C2NC(=O)NC(C)=C2C(=O)OC(C)C)ccc1OC(=O)c1ccco1 (stereo not given),.,1,.,.,.,-1
O=C(c1ccccc1Cl)N1CCCC(c2nc3c(nnn3Cc3ccccc3)c(=O)[nH]2)C1 (stereo not given),12,-2,0.9,84*,0.2,1
CC(=NCCCn1ccnc1)C1=C(O)c2ccccc2C1=O,46,-4,0.5,81*,0.2,4
O=C(CNC(=O)/C(=C\c1ccc(F)cc1)NC(=O)c1ccccc1)OCc1ccccc1,71*,-10,0.3,34,0.7,8
CCc1nc2sc(C)c(C)c2c(=O)n1CCO,-13,22,1.1,-14,1.1,-24
COc1cc(C2c3c(n[nH]c3C)C(=O)N2c2ccc(Br)cc2)ccc1O (stereo not given),52*,8,0.5,31,0.7,-7
O=c1cc(O)n(-c2ccc(F)cc2)c(=S)[nH]1,8,0,0.9,-10,1.1,-2
COCCn1nnnc1C(c1ccccc1)N1CCN(c2ccccc2)CC1 (stereo not given),.,6,.,.,.,-5
Cc1cc(C)n2nc(C(=O)OCCOc3ccc(F)cc3)nc2n1,15,.,0.8,-25,1.3,.
C=CCn1c(COC)nnc1SCC(=O)c1ccc(F)cc1,36,0,0.6,-17,1.2,2
COc1ccc(-c2csc(NCc3ccco3)n2)cc1C,81*,.,0.2,62*,0.4,.
CSc1ccccc1NC(=O)c1c(C)noc1C,10,-1,0.9,-4,1,0
COc1cccc(-c2nn(C)c3sc(C(=O)NCc4ccc(C)o4)cc23)c1,23,.,0.8,54*,0.5,.
SMILES,CYP2C19 inh,sEH activator,CYP2C19 activ,CYP2C9 inhib,CYP2C9 act,sEH inh
Cc1cc(NC(=O)CCCOc2ccc(Cl)cc2Cl)no1,-4,.,1,16,0.8,.
COc1ccccc1CN1CC(C(=O)NC2CCCCC2)CC1=O (stereo not given),12,-12,0.9,-20,1.2,11
CCCCc1cc(O)c(CCCC)c(O)c1,90*,-4,0.1,97*,0,5
COc1cc(OC)c(C2C(C(=O)Nc3ccc(C)cc3C)=C(C)Nc3ncnn32)cc1OC (stereo not given),-11,.,1.1,-22,1.2,.
COc1ccc2c(c1)Sc1ccccc1N2CCN(C)C,57*,11,0.4,25,0.7,-10
COc1ccccc1-c1nnc(N(C)C(=O)C2CCCO2)s1 (stereo not given),31,6,0.7,-19,1.2,-6
CCN(CC)c1ccc(CN(C(=O)c2cc(OC)c(OC)c(OC)c2)C2CCS(=O)(=O)C2)cc1 (stereo not given),34,-12,0.7,26,0.7,15
CCOc1ccc(S(=O)(=O)N(CCO)CCO)cc1-c1nc2c(C(C)(C)C)nn(C)c2c(=O)[nH]1,-7,12,1.1,59*,0.4,-12
O=C1c2ccccc2CC1Sc1nnc(-c2ccncc2)o1 (stereo not given),96*,3,0,87*,0.1,-3
CN(C)C(=O)CSc1nnc(Cc2ccccc2)n1Cc1ccco1,.,-2,.,.,.,7
COc1ccc(CNC(=O)C(OC(C)=O)c2ccccn2)cc1 (stereo not given),12,-2,0.9,8,0.9,2
CC(C)C(=O)NC(Nc1cccc2cccnc12)C(Cl)(Cl)Cl (stereo not given),59*,-4,0.4,63*,0.4,5
O=C(CN1CCOCC1)NC1CC2CCC1C2 (stereo not given),-6,-2,1.1,-24,1.2,6
CCOc1cc(/C=C2/C(=O)N(c3ccccc3)N=C2C)ccc1OC(=O)c1ccco1,.,-5,.,.,.,6
O=C(CN1CCCC1)NCC12CC3CC(CC(C3)C1)C2,25,.,0.7,-11,1.1,.
CCc1cc2cc3c(cc2nc1SCC(=O)Nc1cc(C)on1)OCO3,-15,3,1.1,-23,1.2,-6
CCCNC(=O)c1ccccc1NC(=O)C1COc2ccccc2O1 (stereo not given),59*,4,0.4,31,0.7,-6
CCS(=O)(=O)Nc1ccc2c(c1)N(C(C)=O)c1ccccc1CC2,25,2,0.7,70*,0.3,-2
CCC(=O)Nc1ccccc1Nc1cc(C#N)c(C#N)cc1[N+](=O)[O-],69*,.,0.3,24,0.8,.
O=C(c1ccc2c(c1)OCO2)N(Cc1ccco1)C1(C(=O)NC2CCCCC2)CCCCC1,59*,-7,0.4,46,0.5,5
Cc1cc(/C=N/n2cnnc2)c(C)n1-c1cc(Cl)ccc1Cl,100*,13,0,79*,0.2,-13
